Reference: PubChem BioAssay (EPA / NIEHS)
Results filed as inconclusive are left out. Where a structure was tested more than once in an assay, its records may differ in their call. Activity calls are given as the source filed them. How the source made its calls: active means hit-call score of the fitted dose curve at least 0.9, where 1 is the maximum; inconclusive means response in the unintended direction; inactive means score below 0.9.

Target: Cellular tumor antigen p53 (Homo sapiens) (UniProt P04637)
Assay: TOX21_p53_BLA_p4_ratio: Tox21 HCT-116 p53 Agonism Beta-lactamase Assay, Ratio, Phase 4 (AID 2283601)
Excerpt: TOX21_p53_BLA_p4 is a cell-based, single-readout assay that uses HCT116, a human intestinal cell line, […] in a 1536-well plate.TOX21_p53_BLA_p4_ratio is an assay readout measuring reporter gene via receptor activity and designed using inducible reporter (beta lactamase induction) detected with GAL4 b-lactamase reporter gene. The signal is derived from the ratio of cleaved (ch2) to uncleaved (ch1)reporter gene substrate used as the measure of target activity.Data from the assay component TOX21_p53_BLA_p4_ratio was analyzed into 1 assay endpoint. This assay endpoint, TOX21_p53_BLA_p4_ratio, was analyzed in the positive analysis fitting direction relative to DMSO as the negative control and baseline of activity. Using a type of inducible reporter, gain-of-signal activity can be used to understand changes in the reporter gene as they relate to the gene TP53. Furthermore, this assay endpoint can be referred to as a primary readout, because this assay has produced multiple assay endpoints where this ratio serves a reporter gene function to understand target activity. To generalize the intended target to other relatable targets, this assay endpoint is annotated to the DNA binding intended target family, where the subfamily is tumor suppressor.
Thawing Method: Place 14 mL of pre-warmed thaw medium into a 15 mL of conical tub. Remove the vial of cells to be thawed from liquid nitrogen and thaw rapidly by placing at 37C in a water bath with gentle agitation for 1-2 minutes. Decontaminate the vial by wiping with 70% ethanol before opening in a biological safety cabinet. Transfer the vial contents drop-wise into 14 mL of thaw medium in a sterile 15-mL conical tub. Centrifuge cells at 900 rpm for 4 minutes and resuspend in thaw medium. Transfer contents to the T75 tissue culture flask containing Thaw Medium and place flask in a humidified 37C/5% CO2 incubator. Switch to growth medium at first passage.Propagation Method: Aspirate medium, rinse once in DPBS, add 0.25% Trypsin/EDTA and swirl to coat the cell evenly. Add an equal volume of Growth Medium to inactivate Trypsin after 2-3 minutes incubation at 37C. Centrifuge cells at 900 rpm for 4 minutes and resuspend in growth medium. Cell should be passage or fed at least twice a week.Assay Protocol: Harvest cells from culture in growth medium and resuspend in assay medium. 2.2 Dispense 4000 cells/5 uL/well into 1536-well black/clear bottom plates using a Multidrop dispenser. After the cells were incubated at 37C for 5 hours, 23 nL of compounds dissolved in DMSO were transferred to the assay plate by a PinTool resulting in a 217-fold dilution. Incubate the plates for 16 hours at 37C, 5% CO2. Add 1 uL of 6X LiveBLAzer FRET B/G (CCF4-AM) Substrate Mixture to each well using a BioRAPTR dispenser and incubate the plates at room temperature for 2 hours. Measure fluorescence intensity at 460 and 530 nm emission and 405 nm excitation by an Envision detector. Data is expressed as the ratio of 460nm/530nm emissions. Add 4 uL of Cell-titer Glo to each well using BioRAPTR and incubate the plates at room temperature for 2 hours. Measure fluorescence intensity by a VewLux plate reader.

Chain of Cellular tumor antigen p53 (Homo sapiens) (P04637 whole entry, looked up): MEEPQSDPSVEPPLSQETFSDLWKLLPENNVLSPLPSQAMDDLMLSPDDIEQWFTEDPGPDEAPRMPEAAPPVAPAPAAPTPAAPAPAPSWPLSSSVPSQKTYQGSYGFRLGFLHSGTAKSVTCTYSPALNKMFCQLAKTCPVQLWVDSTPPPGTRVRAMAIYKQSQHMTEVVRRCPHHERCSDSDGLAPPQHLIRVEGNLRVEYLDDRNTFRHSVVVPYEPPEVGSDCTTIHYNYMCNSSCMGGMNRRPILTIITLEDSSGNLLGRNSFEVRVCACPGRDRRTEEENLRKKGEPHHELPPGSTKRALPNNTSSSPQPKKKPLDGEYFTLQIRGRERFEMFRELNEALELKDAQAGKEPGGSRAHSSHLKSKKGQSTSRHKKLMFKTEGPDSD

SMILES | outcome | AC50
CC(=O)C1=C(C)[C@@H]2C[C@@]3(C1)[C@H](C)CC[C@H]3C2(C)C | inactive | 
CC(C)(C)c1cccc(O)c1 | inactive | 
CC(C)(C)C1CCC(O)CC1 (stereo not given) | inactive | 
c1coc(CNc2ncnc3nc[nH]c23)c1 | inactive | 
[O-]/[N+](=N\O)c1ccccc1 | inactive | 
CCC(C)(C)c1cc(O)c(C(C)(C)CC)cc1O | inactive | 
CC(CCO)CC(C)(C)C (stereo not given) | inactive | 
CN1CCc2cccc3c2[C@H]1Cc1ccc(O)c(O)c1-3 | inactive | 67.3 µM (active)
NC(N)=S | inactive | 
COC(=O)c1cccc(C(=O)OC)c1 | inactive | 
C[Si]1(C)N[Si](C)(C)N[Si](C)(C)N1 | inactive | 
Cc1cc(O)c2c(c1)C(=O)c1cc(O)cc(O)c1C2=O | inactive | 
CCCCCCC(C)O (stereo not given) | inactive | 
O=S1(=O)CC=CC1 | inactive | 
COc1ccccc1O | inactive | 
Nc1ccc(O)c(N)c1 | inactive | 
CCCCC/C=C\C=C\C(=O)OCC |  | 89.9 µM (active)
CC(C)(CO)CO | inactive | 
CCCCCCCCCOS(=O)(=O)O | inactive | 

SMILES | outcome | AC50
CNC(=C[N+](=O)[O-])NCCSCc1ccc(CN(C)C)o1 | inactive | 
CCCCC(CC)COCCO (stereo not given) | inactive | 
CCCCCCCOC(C)=O | inactive | 
O=[N+]([O-])c1cc(N(CCO)CCO)ccc1NCCO | inactive | 
O=c1cc(-c2ccc(O)cc2)oc2cc(O)cc(O)c12 | inactive | 13.4 µM (active)
C/C=C(\C)C(=O)OC/C=C(\C)CCC=C(C)C | inactive | 
COc1ccc(C(C)=O)cc1 | inactive | 
Cc1ccncc1 | inactive | 
CC(C)C(=O)OCC=Cc1ccccc1 | inactive | 
CCCCCC#CC(=O)OC | inactive | 
NC(=O)NC(N)=O | inactive | 
CC(C)COC(=O)c1ccccc1 | inactive | 
NC(=O)c1cccnc1 | inactive | 
CCCCCC1C(=O)CCC1CC(=O)OC (stereo not given) | inactive | 
CC(=O)c1cccnc1 | inactive | 
C=CCOCC(O)CO (stereo not given) | inactive | 
C=C(C)C(=O)OCCC(C)OC(=O)C(=C)C (stereo not given) | inactive | 
CCO[Si](CC)(OCC)OCC | inactive | 
CCOC(=O)CCCCCCCCC(=O)OCC | inactive | 
